Screening data: PubChem BioAssay, several laboratories
Sampled rows, rich in hits. Any-hit rate of the full collection: about 4%.
ADAM10 inh – human ADAM10 inhibitors, primary screen, biochemical, QFRET, HTS. Disintegrin and metalloproteinase domain-containing protein 10 (Homo sapiens), O14672. recombinant ADAM10, EDANS/DABCYL FRET peptide cleavage, 3 h. inhibition, % at 7 µM. 370,000 compounds, 0.62% hits. AID 720582, 2013;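 active = inhibition above a per-campaign cutoff equal to the mean of compounds falling between control-based bounds plus 3 SD, cut at about 20% in these data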;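 also: 0% = DMSO wells while the 100% control is not disclosed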
Target sequence (O14672 214-748 limits assumed): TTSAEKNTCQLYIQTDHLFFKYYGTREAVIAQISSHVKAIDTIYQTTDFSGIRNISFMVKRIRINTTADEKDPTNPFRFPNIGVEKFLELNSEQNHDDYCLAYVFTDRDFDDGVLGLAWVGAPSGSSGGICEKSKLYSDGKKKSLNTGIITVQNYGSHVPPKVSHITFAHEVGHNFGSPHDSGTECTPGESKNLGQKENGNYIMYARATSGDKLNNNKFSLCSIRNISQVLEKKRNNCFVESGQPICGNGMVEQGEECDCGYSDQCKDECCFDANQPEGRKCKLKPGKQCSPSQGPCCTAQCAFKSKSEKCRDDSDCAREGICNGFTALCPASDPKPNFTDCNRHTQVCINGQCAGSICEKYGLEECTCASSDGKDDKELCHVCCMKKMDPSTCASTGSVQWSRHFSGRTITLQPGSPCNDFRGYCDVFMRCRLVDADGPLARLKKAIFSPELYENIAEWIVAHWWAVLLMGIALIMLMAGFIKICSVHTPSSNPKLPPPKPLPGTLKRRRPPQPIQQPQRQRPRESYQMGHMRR
FAS TE block – FAS thioesterase domain inhibitors, primary screen, biochemical, fluorescence intensity, uHTS; Fatty acid synthase (Homo sapiens), P49327; recombinant FAS-TE, OMFH fluorogenic substrate, fluorescence endpoint; inhibition, % at 15 µM; 360,000 compounds, 0.67% hits;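 active = compounds whose normalised, plate-corrected inhibition of enzyme fluorescence in the single-dose primary screen is 50% or more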;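 also: 0% = DMSO with enzyme and 100% = substrate without enzyme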
aDG glyco up – activators of alpha-DG glycosylation, primary screen, uHTS, Pro5-aDG cells, AlphaScreen; activation, % at 10 µM; alpha-DG glycosylation AlphaScreen (IIH6); 0% Pro5, 100% B10-LARGE cell signal; 360,000 compounds, 0.22% hits;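 active = activation of at least 8% versus controls, or a plate z-score of at least 8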;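 also: Pro5 are CHO cells carrying HIG-tagged alpha-DG that lacks glycosylation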
ADAM17 inh – ADAM17 inhibitors, primary screen, biochemical, QFRET; recombinant ADAM17, EDANS/DABCYL FRET peptide cleavage; inhibition, % at 6.95 µM; 370,000 compounds, 0.83% hits;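 active = inhibition above the mean of compounds lying between control limits plus 3 SD, set per campaign, cut at about 8.5% in these data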;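 also: 0% = DMSO-only wells as the low control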
NR3A LBD binder – binders of NR3A ligand-binding domain, primary screen, biophysical, differential scanning fluorimetry, uHTS; NR3A LBD differential scanning fluorimetry, Tm shift; 0% = protein alone, 100% = glycine-bound protein; Tm shift relative to glycine control, % at 25 µM; 340,000 compounds, 2.5% hits; Glutamate receptor ionotropic, NMDA 3A (GRIN3A) ligand-binding domain;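 active = melting temperature shift of at least 10% of the positive control shift, at one fixed dose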
An asterisk follows results filed as active.

Screening CCOC(=O)NC(=O)/C(C#N)=N/Nc1ccc(F)cc1 returned ADAM10 inh 4, FAS TE block 15, aDG glyco up 0, ADAM17 inh -3 and NR3A LBD binder -10.
Screening CCN(CC)S(=O)(=O)c1ccc2oc(C(=O)N3CCc4ccccc4C3)c(C)c2c1 returned FAS TE block 38, aDG glyco up 0 and NR3A LBD binder -1.
For CCNC(=O)NC(=O)CSc1cccc(C(F)(F)F)c1 the results were ADAM10 inh 1, FAS TE block -1, aDG glyco up 0, ADAM17 inh 3 and NR3A LBD binder 0.
Cc1ccc(C(=O)Nc2ccc(S(=O)(=O)N3CCOCC3)cc2)cc1C was read as ADAM10 inh 5, FAS TE block 7, aDG glyco up 0, ADAM17 inh -3 and NR3A LBD binder 22*.
For C=CCn1c(C)cc(C(=O)CSc2nc3ccccc3[nH]2)c1C the results were ADAM10 inh -2, FAS TE block 3, aDG glyco up 3, ADAM17 inh -8 and NR3A LBD binder 2.
For COc1ccc(C(=O)C(=NNc2ccccc2)c2ccc(OC)cc2)cc1 the results were ADAM10 inh 0, FAS TE block 25, aDG glyco up -1, ADAM17 inh -2 and NR3A LBD binder 13*.
Screening CCOc1ccc2nc(NC(=O)CSc3ccc(Cl)cc3)sc2c1 returned ADAM10 inh -7, FAS TE block 24, aDG glyco up 0, ADAM17 inh 0 and NR3A LBD binder 10*.
For COc1cc2c(cc1NC(=S)Nc1cccc(C(F)(F)F)c1)oc1ccccc12 the results were ADAM10 inh -281, FAS TE block 32, aDG glyco up 0, ADAM17 inh -80 and NR3A LBD binder 29*.
COc1ccc(NC(=O)CSc2nncc3ccccc23)cc1 was read as ADAM10 inh -7, FAS TE block 2, aDG glyco up 0, ADAM17 inh -4 and NR3A LBD binder 0.
For CSc1nc(N)nc(SCC(=O)OC(C)C)c1C#N the results were ADAM10 inh 4, FAS TE block 5, aDG glyco up 0, ADAM17 inh 0 and NR3A LBD binder -2.
CC1CCC(=NNS(=O)(=O)c2ccc([N+](=O)[O-])cc2)CC1 (configuration not stated) was read as ADAM10 inh -18, FAS TE block 58*, aDG glyco up 0, ADAM17 inh -4 and NR3A LBD binder 2.
CC(C)NC(=O)c1c2c(nc3ccccc13)CCCC2 was read as ADAM10 inh 10, FAS TE block -6, aDG glyco up 0, ADAM17 inh 0 and NR3A LBD binder 0.
COc1ccc(C)cc1S(=O)(=O)N(CC(=O)Nc1cccc([N+](=O)[O-])c1)c1ccc(C)c(C)c1 was read as ADAM10 inh 3, FAS TE block 37, aDG glyco up 0, ADAM17 inh 5 and NR3A LBD binder 33*.
c1ccc2sc(NC3=NCN(C4CCCCCC4)CN3)nc2c1 was read as ADAM10 inh 7, FAS TE block -5, aDG glyco up 4.4*, ADAM17 inh 0 and NR3A LBD binder 0.
For c1ccc(-c2cc(-c3nc4ccccc4[nH]3)c3ccccc3n2)cc1 the results were ADAM10 inh inactive, FAS TE block 17, aDG glyco up 0, ADAM17 inh -347 and NR3A LBD binder 22*.
For COc1ccc(C(=O)C(=NN)c2ccccc2)cc1 the results were ADAM10 inh -3, FAS TE block 0, aDG glyco up 0 and ADAM17 inh 0.
Screening c1ccc2c(c1)nc(NCC1CCCO1)c1nnnn12 (configuration not stated) returned ADAM10 inh -279, FAS TE block -9, aDG glyco up 0, ADAM17 inh -70 and NR3A LBD binder -1.
